High-throughput results: PubChem BioAssay, several laboratories
This is a sample that favours compounds with a hit; in the whole collection about 0.78% have one here.
CR mimetic SO – reduction of superoxide in aged yeast, primary screen, HTS; 330,000 tested, 0.18% active; superoxide response (% of plate mean), % at 10 µM; S. cerevisiae aged cells, superoxide DHE fluorescence; hits give low values;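 active = superoxide response under a set limit, about three screen SD below normal, cut at about 65% in these data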;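 note: yeast aged for seven days with compound at 30 °C before DHE staining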
PolyA inhibitor – polyadenylation inhibitors in yeast reporter cells, primary screen, luminescence, S. cerevisiae. S. cerevisiae SKY197-pL101 polyadenylation reporter, beta-gal luminescence; efflux-impaired pdr1/pdr3 knockout yeast; score 100 = 6 SD above DMSO. activity score, % at 12 µM. 300,000 tested, 0.02% active. AID 1875, 2009;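 active = lowest replicate activity score at least 50, where 100 means six control SD above control mean; inconclusive = lowest score under 50 but half or more replicates reach 50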;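 note: yeast exposed to compound for 9 h at 30 °C; higher score means more reporter readthrough which indicates perturbed polyadenylation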
GASC-1 inh – inhibitors of GASC-1 histone demethylase, primary screen, biochemical, fluorescence, DELFIA europium; Lysine-specific demethylase 4C (Homo sapiens), Q9H3R0; GST-JMJD2C(1-420) H3K9me3 demethylation; inhibition, % at 2.35 µM; 330,000 tested, 0.069% active; AID 2099, 2009;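 active = more than half of a compound's replicate wells show inhibition beyond 50%, single wells judged on their own value; inconclusive = some, but no more than half, of replicates pass 50% inhibition; inactive = no replicate passes 50% inhibition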;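 note: signal counts dimethyl H3K9 product captured on neutravidin plate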
Target sequence (Q9H3R0 1-420 limits assumed): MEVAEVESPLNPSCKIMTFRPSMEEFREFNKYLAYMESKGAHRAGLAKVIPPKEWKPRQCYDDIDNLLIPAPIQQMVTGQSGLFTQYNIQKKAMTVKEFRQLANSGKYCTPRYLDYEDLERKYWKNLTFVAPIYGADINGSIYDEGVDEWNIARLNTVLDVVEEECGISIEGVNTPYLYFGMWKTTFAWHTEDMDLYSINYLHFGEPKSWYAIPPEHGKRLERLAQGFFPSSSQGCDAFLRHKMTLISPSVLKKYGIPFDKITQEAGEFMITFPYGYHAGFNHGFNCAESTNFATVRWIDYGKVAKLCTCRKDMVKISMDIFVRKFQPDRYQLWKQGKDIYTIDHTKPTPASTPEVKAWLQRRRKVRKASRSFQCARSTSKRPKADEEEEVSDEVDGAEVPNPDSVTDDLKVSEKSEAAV
PKA-R1A act – activators of PKA-R1A holoenzyme, primary screen, biochemical, fluorescence polarization, Cy5-IP20, bovine R1A, mouse PKAc | cAMP-dependent protein kinase type I-alpha regulatory subunit (Bos taurus) + … | PKA-R1A dissociation; scaled: DMSO 0%, 113 µM cGMP 100% | activation, % at 11.4 µM | 340,000 tested, 0.083% active | AID 504707, 2011;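 active = percent activation above the mean of all tested compounds plus 3 SD, cut at about 19% in these data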;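 note: higher means more PKAc released from R1A so a rise in polarization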
PKA-R2B act – activators of PKA-R2B holoenzyme, primary screen, biochemical, fluorescence polarization, Cy5-IP20, human; cAMP-dependent protein kinase catalytic subunit beta (Homo sapiens) + cAMP-dependent …; PKA-R2B holoenzyme dissociation; R2B truncated from residue 108, S112A mutant; 0% DMSO only, 100% 113 µM cGMP; 340,000 tested, 0.079% active; activation, % at 11.4 µM; AID 504700, 2011;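 active = activation above a cutoff set at the mean over all compounds plus 3 SD, cut at about 18% in these data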;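 note: higher means more holoenzyme dissociation and a rise in polarization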
V-ATPase pHluor – regulators of yeast V-ATPase proton pumping, primary screen, pHLuorin cytosolic pH fluorescence. S. cerevisiae. response, % at 10 µM. AID 504577, 2011. 350,000 tested, 0.37% active; in the data active = response mostly above about 7.3%, no sharp cut-off; inactive = mostly below about 5.4%; note: actives read high
V-ATPase pH SP – yeast V-ATPase proton pumping modulators, confirmation, S. cerevisiae, pH-sensitive GFP, second cherry-pick; AID 602197, 2012; S. cerevisiae pHLuorin cytosolic pH, V-ATPase proton transport; 980 tested, 2% active; shares compounds with V-ATPase pHluor; response, % at 10 µM; in the data active = response above about 24%
R2B FP artifact – fluorescence polarization artefacts, biochemical, artefact control for PKA-R2B activator project; 270 tested, 6% active; shares compounds with PKA-R2B act; FP artifact counterscreen; activation, % at 11.4 µM; in the data active = activation above about 20%;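 note: Cy5 labelled IP20 peptide probe with compound but no PKA protein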
PKA-R2B confirm – activators of PKA-R2B holoenzyme, confirmation, biochemical, fluorescence polarization, human | shares compounds with PKA-R2B act | activation, % at 11.4 µM | PKA-R2B complex, activation | 270 tested, 9% active; in the data active = activation above about 19%
R1A FP artifact – FP signal interference without PKA proteins, confirmation, artefact control for PKA-R1A activator project, biochemical, fluorescence polarization, triplicate. shares compounds with PKA-R1A act. activation, % at 11.4 µM. AID 504799, 2011. Cy5-IP20 peptide alone, fluorescence polarization artifact counterscreen. 280 tested, 7% active;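 active = mean activation over triplicate runs exceeds the adjusted cutoff derived for the parent primary screen, cut at about 19% in these data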;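 note: no PKA protein present so any polarization rise reflects compound interference; higher means stronger polarization artifact and likely false positive in parent screen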
PKA-R1A confirm – activators of PKA-R1A holoenzyme, confirmation, biochemical, fluorescence polarization, Cy5-IP20, triplicate. shares compounds with PKA-R1A act. PKA-R1A holoenzyme dissociation. activation, % at 11.4 µM. 280 tested, 9% active. AID 504800, 2011;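 active = mean activation over replicate wells exceeds the adjusted hit threshold taken from the earlier primary screen, cut at about 20% in these data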
A number is an active result; i = inactive; ? = inconclusive; nt = no result given; ! = a repeat was not active.

SMILES | CR mimetic SO | PolyA inhibitor | GASC-1 inh | PKA-R1A act | PKA-R2B act | V-ATPase pHluor | R2B FP artifact | PKA-R2B confirm | others
CC(Cc1ccccc1)N(C)CC1C(=O)C2CCC1C2 (configuration not stated) | nt | nt | nt | i | i | i | nt | nt
CC1CCCC(NC(=O)COC(=O)c2cn(C)c3ccccc23)C1C (configuration not stated) | i | nt | i | i | i | i | nt | nt
Oc1ccc2c3c1O[C@H]1[C@@H](O)CC[C@@]4(O)[C@@H](C2)N(CC2CCC2)CC[C@]314 | i | i | i | i | 19! | i | i | i
Cc1ccc(C2(O)CCN3CCCCC32)cc1 (configuration not stated) | i | i | i | i | i | 12 | nt | nt | V-ATPase pH SP=i
O=C1NC(=S)NC(=O)C1=Cc1cccn1-c1ccc(O)cc1 | nt | i | ? | 21 | i | i | nt | nt | R1A FP artifact=i;PKA-R1A confirm=i
CCCn1cc(CN2CCCC(C(=O)c3cccc(OC)c3)C2)c(C)n1 (configuration not stated) | i | i | i | i | 21 | i | i | i
C#CCN(C)C(C)Cc1ccccc1 (configuration not stated) | i | i | i | i | 19 | i | i | i
CCN(CC)CCO | i | nt | i | i | i | i | nt | nt
COc1ccc(CC(=O)C2C(=O)N(C)c3ccccc32)cc1OC (configuration not stated) | nt | nt | nt | i | i | i | nt | nt
O=C(Nc1ccccc1)c1c(O)[nH]c(=S)[nH]c1=O | i | i | i | i | i | 13 | nt | nt | V-ATPase pH SP=i
N#CCCn1cc(C=C2C(=O)NC(=O)NC2=O)c(-c2ccccc2)n1 | i | i | i | i | 19 | i | i | i
Cc1ccc(/C=C2/C(=O)NC(=O)N(CCc3ccc(F)cc3)C2=O)o1 | i | i | i | i | 24 | i | i | i
C[C@H]1CN([C@@H](C)CO)C(=O)CCCn2nncc2CO[C@@H]1CN(C)C(=O)Oc1ccccc1 | nt | nt | nt | i | i | i | nt | nt
O=C(Nc1ccccc1)c1c(O)[nH]c(=O)[nH]c1=O | i | i | i | i | i | i | nt | nt
Cc1cnc(-n2c(=S)[nH]c3ccccc3c2=O)s1 | i | nt | i | i | i | i | nt | nt
COc1cc2c(cc1OC)C13CCN4CC5CCOC6CC(=O)N2C1C6C5CC43 (configuration not stated) | nt | nt | nt | i | i | i | nt | nt
Cc1ccc(-n2c(O)c(/C=C/C=Nc3ccccc3)c(=O)[nH]c2=O)cc1 | i | i | i | i | i | 85 | nt | nt | V-ATPase pH SP=i
C[C@]12CCC(=O)C=C1CC[C@@H]1C2CC[C@]2(C)C(=O)CCC12 (some centres not stated) | i | i | i | i | i | i | nt | nt
O=C(O)c1cccc2c1NC(C(=O)O)C1CC(Sc3ccccc3[N+](=O)[O-])C(Cl)C21 (configuration not stated) | i | nt | i | i | 22 | i | 24 | i
C[C@]12C[C@@H](O)[C@H](O)CC1=CCC1C2CC[C@@]2(C)C1CC[C@@H]2O (some centres not stated) | i | nt | nt | i | i | i | nt | nt
CCOP(=O)(OCC)C(NC(=O)c1ccccc1Cl)=C(Cl)Cl | i | i | i | i | 19 | i | i | i
Cc1ccccc1NC(=O)N1Cc2ccccc2-n2nncc2C1 | nt | nt | nt | i | i | i | nt | nt
CCn1cc(CN2CCCC(C(=O)c3cccc(OC)c3)C2)c(C)n1 (configuration not stated) | i | i | i | i | i | i | nt | nt
CCOP(=O)(C(NC(=O)c1ccccc1Cl)=C(Cl)Cl)c1ccccc1 (configuration not stated) | i | i | i | i | i | i | nt | nt
COC(=O)C1=C(c2ccc(F)cc2OCc2ccccc2)C[C@@H]2CC[C@H]1N2C(=O)N1CCCC1 | i | nt | i | i | i | i | nt | nt
CC12CCC(=O)C=C1CCC1C2CCC2(C)C1CCC2(O)CC#N (configuration not stated) | nt | nt | nt | i | i | 12 | nt | nt | V-ATPase pH SP=i
COc1ccc(OC(=O)N(C)C[C@@H]2OCc3cnnn3CCCC(=O)N([C@H](C)CO)C[C@H]2C)cc1 | nt | nt | nt | i | i | i | nt | nt
